# Laboratory results: PubChem BioAssay
# Activity calls are given as the source filed them.
# How the values were obtained:
# [1] = system: PRMT1 (protein arginine N-methyltransferase 1); experiment: PRMT1 binders on small-molecule microarrays, primary screen, biochemical, small-molecule microarray, 635 nm fluorescence (AID 1088); details: small-molecule microarray binding, higher = more signal;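 further: binding of Prmt1 protein to compounds spotted on small-molecule microarray slides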
# [2] = yeast growth modulation, basal conditions, primary screen, YJM789 clinical isolate, OD600, 24 h (AID 1089);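 further: growth of clinical yeast isolate S. cerevisiae YJM 789 seeded 1000 cells per well; test concentration not given here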; details: S. cerevisiae YJM789 growth, higher = more signal, called active from +8 up or from −8 down
# [3] = fission yeast growth modulation, primary screen, strain 972, OD600, 24 h, no modulator (AID 1090);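 further: basal condition with compound alone and no growth modifier present; test concentration not given here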; details: S. pombe 972 growth, higher = more signal, called active from +8 up or from −8 down
# [4] = S. cerevisiae growth modulation with rapamycin, primary screen, strain BY4716, OD600, 96 h (AID 1091); details: higher = more signal, called active from +8 up or from −8 down; further: test concentration not given here
# [5] = target: Torsin-1A-interacting protein 2 (Homo sapiens) (UniProt Q8NFQ8); experiment: LULL1 binders on small-molecule microarray, primary screen, cell lysate, human LULL1 lysate, 635/667 nm fluorescence (AID 1092); details: hLULL1 lysate binding, 635 nm fluorescence, higher = more signal;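 further: probe is lysate of COS7 cells overexpressing human LULL1; score merges per-feature 667 nm fluorescence with signal-to-noise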
# Chain of Torsin-1A-interacting protein 2 (Homo sapiens) (Q8NFQ8 whole entry, looked up): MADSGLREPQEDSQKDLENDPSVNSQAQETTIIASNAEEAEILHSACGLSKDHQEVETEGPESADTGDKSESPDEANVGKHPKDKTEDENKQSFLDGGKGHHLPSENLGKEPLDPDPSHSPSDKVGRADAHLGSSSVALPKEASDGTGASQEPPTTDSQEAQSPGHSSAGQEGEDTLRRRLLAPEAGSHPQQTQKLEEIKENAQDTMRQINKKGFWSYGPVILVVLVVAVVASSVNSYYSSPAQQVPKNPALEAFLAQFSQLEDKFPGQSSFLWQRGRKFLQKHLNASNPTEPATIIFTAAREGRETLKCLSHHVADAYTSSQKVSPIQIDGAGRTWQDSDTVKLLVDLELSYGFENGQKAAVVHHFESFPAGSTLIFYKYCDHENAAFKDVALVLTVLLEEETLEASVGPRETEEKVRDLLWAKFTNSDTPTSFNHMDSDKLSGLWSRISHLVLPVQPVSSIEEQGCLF
# [6] = E. coli growth modulation, two-sided OD650, primary screen, E. coli filamentation project, strain DRC41, 24 h (AID 1093); details: OD650, 24 h, higher = more signal, called active from +8 up or from −8 down;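 further: MC1000 strain lacking acrAB efflux and sulA so SOS filamentation is blocked; test concentration not given here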
# [7] = small-molecule microarray binders of probe aLefty2, primary screen, biochemical, biotinylated probe, 635/667 nm fluorescence (AID 1094); details: higher = more signal;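 further: score merges spot fluorescence near 667 nm with spot signal-to-noise ratio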
# [8] = system: Noggin (protein binding on small-molecule microarray); experiment: Noggin binders on small-molecule microarray, primary screen, biochemical, 635/667 nm fluorescence (AID 1095); details: 635 nm fluorescence, higher = more signal;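 further: score merges 667 nm feature fluorescence with signal to noise over triplicate slides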
# [9] = target: Neurogenic locus notch homolog protein 3 (Homo sapiens) (UniProt Q9UM47); experiment: NOTCH3 binders on small-molecule microarray, primary screen, biochemical, 635/667 nm fluorescence (AID 1096); details: NOTCH3 binding, 635 nm fluorescence, higher = more signal
# Chain of Neurogenic locus notch homolog protein 3 (Homo sapiens) (Q9UM47 whole entry, looked up): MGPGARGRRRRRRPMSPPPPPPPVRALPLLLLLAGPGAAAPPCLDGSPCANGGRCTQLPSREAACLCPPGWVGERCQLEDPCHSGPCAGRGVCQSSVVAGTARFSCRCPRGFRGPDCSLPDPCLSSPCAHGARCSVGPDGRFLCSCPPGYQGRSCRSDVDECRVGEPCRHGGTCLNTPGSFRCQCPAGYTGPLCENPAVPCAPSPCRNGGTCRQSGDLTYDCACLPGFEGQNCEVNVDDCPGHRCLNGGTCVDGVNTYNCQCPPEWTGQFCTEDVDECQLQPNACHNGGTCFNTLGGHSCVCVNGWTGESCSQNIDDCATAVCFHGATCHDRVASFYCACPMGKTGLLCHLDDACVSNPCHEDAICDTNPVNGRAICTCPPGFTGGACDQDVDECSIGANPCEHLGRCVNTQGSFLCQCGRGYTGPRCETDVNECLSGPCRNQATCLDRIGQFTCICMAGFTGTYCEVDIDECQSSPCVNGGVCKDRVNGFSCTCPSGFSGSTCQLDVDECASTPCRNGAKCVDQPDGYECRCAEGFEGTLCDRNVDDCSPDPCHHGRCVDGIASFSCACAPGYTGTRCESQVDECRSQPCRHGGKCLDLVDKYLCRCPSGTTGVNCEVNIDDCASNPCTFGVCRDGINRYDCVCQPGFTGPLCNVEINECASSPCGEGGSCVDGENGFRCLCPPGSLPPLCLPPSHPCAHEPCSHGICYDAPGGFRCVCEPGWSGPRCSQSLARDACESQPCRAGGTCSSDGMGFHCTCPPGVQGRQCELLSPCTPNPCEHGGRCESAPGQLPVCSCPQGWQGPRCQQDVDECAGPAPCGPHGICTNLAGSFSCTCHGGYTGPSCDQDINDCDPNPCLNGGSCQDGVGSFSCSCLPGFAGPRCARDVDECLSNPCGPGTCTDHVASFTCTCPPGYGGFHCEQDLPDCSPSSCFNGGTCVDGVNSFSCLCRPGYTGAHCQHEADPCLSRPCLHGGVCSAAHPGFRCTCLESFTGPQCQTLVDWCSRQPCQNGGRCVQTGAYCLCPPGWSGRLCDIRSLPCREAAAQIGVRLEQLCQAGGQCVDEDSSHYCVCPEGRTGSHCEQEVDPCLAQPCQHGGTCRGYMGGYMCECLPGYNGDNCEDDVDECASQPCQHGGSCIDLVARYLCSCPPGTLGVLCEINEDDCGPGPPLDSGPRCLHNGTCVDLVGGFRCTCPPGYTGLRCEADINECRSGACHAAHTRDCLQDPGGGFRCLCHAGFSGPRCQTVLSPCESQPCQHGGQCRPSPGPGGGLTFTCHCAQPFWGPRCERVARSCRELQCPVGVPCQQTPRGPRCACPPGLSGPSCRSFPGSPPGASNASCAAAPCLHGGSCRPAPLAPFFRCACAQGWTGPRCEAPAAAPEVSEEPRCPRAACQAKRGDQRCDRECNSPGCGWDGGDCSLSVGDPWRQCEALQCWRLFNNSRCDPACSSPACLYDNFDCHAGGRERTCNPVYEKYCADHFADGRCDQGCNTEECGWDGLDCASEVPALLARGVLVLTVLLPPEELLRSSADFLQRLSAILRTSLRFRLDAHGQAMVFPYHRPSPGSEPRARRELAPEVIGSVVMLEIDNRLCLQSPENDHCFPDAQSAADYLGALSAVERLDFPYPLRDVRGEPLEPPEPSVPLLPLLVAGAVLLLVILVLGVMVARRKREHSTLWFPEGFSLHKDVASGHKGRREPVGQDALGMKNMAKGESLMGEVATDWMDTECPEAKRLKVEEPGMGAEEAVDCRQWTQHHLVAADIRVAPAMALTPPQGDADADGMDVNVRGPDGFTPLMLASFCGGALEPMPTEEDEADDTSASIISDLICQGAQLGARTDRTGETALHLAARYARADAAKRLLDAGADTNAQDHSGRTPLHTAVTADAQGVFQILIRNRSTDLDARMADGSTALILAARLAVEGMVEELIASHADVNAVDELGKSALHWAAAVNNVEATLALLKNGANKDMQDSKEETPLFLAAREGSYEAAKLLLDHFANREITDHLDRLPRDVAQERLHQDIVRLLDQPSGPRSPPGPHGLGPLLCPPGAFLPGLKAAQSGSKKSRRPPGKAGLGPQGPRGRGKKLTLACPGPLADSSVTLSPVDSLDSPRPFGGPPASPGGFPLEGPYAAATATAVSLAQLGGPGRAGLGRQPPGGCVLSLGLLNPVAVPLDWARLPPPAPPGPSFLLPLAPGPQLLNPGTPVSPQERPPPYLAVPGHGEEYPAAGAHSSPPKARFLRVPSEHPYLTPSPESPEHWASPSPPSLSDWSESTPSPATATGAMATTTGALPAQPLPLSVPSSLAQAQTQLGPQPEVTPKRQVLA
# [10] = small-molecule microarray binders of probe aEGFR, primary screen, biochemical, biotinylated probe, 635/667 nm fluorescence (AID 1097); details: higher = more signal;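 further: probe is a biotinylated anti-EGFR antibody binding compounds printed on slides; score combines fluorescence near 667 nm and signal to noise of each spot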
SMILES,composite z-score [1],z-score [2],z-score [3],z-score [4],composite z-score [5],z-score [6],composite z-score [7],composite z-score [8],composite z-score [9],composite z-score [10]
C=C(/C=C/CNS(=O)(=O)c1ccc(C)cc1)[C@H](O)[C@H]1CCCN1S(=O)(=O)c1ccccc1[N+](=O)[O-],0.13,1.27 (inactive),0.24 (inactive),1.72 (inactive),-0.271,0.913 (inactive),-0.0948,1.3,0.291,0.0408
CC(C)C(=C=CC[C@@H](O)c1ccccc1OCCO)C[C@@H](O)COCc1ccccc1,1.29,-19.2 (active),-20.5 (active),-3.68 (inactive),1.16,1.44 (inactive),-0.139,1.24,0.388,0.001
CCOC(=O)C[C@H]1[C@H](OC(=O)Cc2ccc3c(c2)OCO3)[C@@H](NC(=O)Cc2ccc(OC)cc2)c2cc(OCCCO)ccc2N1C(=O)c1ccccc1,1.26,-0.13 (inactive),0.0145 (inactive),0.234 (inactive),1.37,1.26 (inactive),-0.0846,0.0653,0.608,0.0032
CCCC[C@@H]1C[C@H]1[C@@H](NC(=O)c1ccccc1)c1ccc(Cl)cc1,-1.36,0.222 (inactive),-1.96 (inactive),-2.01 (inactive),0.0826,-1.49 (inactive),-0.204,-2.06,-1.77,-0.421
COc1cc2c(cc1OC)CN(C(=O)[C@H]1[C@@H]3C(=O)O[C@@H](c4ccccc4)[C@@H](c4ccccc4)N3[C@@H](c3ccc(OCCO)cc3)[C@]13C(=O)Nc1ccc(C#CCCO)cc13)CC2,1.54,2.48 (inactive),1.55 (inactive),5.29 (inactive),2.87,0.314 (inactive),0.0448,1.14,1.06,-0.0069
COCC(=C=CC[C@H](O)c1ccc(OCCO)cc1)C[C@H](O)COCc1ccccc1,1.51,-1.49 (inactive),-1.44 (inactive),-0.885 (inactive),1.64,0.825 (inactive),-0.298,1.4,0.573,-0.02
C=CCOC(=O)[C@H]1[C@@H]2C(=O)O[C@@H](c3ccccc3)[C@@H](c3ccccc3)N2[C@@H](c2ccc(OCCOC(=O)[C@H]3C[C@H]4C(=O)N[C@@H](Cc5ccccc5)C(=O)N4[C@H]3c3cccc(OCCO)c3)cc2)[C@]12C(=O)Nc1ccc(I)cc12,1.54,0.731 (inactive),1 (inactive),4 (inactive),2.36,-0.0451 (inactive),-0.185,1.91,1.09,-0.067
CC(C)OC(=O)CC(=O)CC(O)c1cccc(C#N)c1 (stereo not given),0.864,-2.17 (inactive),-0.0003 (inactive),-1.66 (inactive),2.15,0.435 (inactive),0.237,-0.412,0.753,0.0201
CN(C)CCCNC(=O)[C@@]1(c2ccc([N+](=O)[O-])cc2)CC(=O)N(CC23CC4CC(CC(C4)C2)C3)[C@@H]1c1ccc(CO)cc1,1.53,-22.2 (active),-20.2 (active),-4.03 (inactive),3.39,-0.279 (inactive),0.969,1.32,1.05,0.0529
COc1ccc([Si](C)(C)[C@@H]2[C@@H](CCn3cc([C@H](O)c4ccccc4)nn3)O[C@]3(C(=O)N(Cc4ccc(N5CCOC5=O)cc4)c4ccccc43)[C@H]2C)cc1,1.55,-0.113 (inactive),0.984 (inactive),2.04 (inactive),0.995,1.87 (inactive),0.047,1.01,1.12,0.0711
C=C(CCCC)C(=O)CC[C@@H](OC(=O)c1ccccc1-c1ccccc1C(=O)O)c1cccc(OCCO)c1,1.53,0.299 (inactive),-0.694 (inactive),-0.541 (inactive),0.13,0.169 (inactive),-0.31,1.06,0.675,-0.287
CC(=O)NCCCC[C@@H]1NC(=O)[C@@H]2C[C@H](C(=O)O)[C@H](c3ccc(O)cc3)N2C1=O,-0.728,0.611 (inactive),1.36 (inactive),0.442 (inactive),2.17,0.129 (inactive),0.0208,-1.42,-1.27,-0.322
CN1C(=O)C2C=CC(C(O)c3c(F)cccc3Cl)N(Nc3ccccc3)C2C1=O (stereo not given),1.04,-0.0908 (inactive),1.19 (inactive),0.437 (inactive),3.44,-0.757 (inactive),0.244,0.0319,1.07,0.0562
C=CCC(OC(C)=O)[C@@H]1[C@@H](N(Cc2cc3ccccc3o2)C(=O)c2ccc(C)cc2)c2cc(OCCCO)ccc2N1C(=O)Cc1ccc2ccccc2c1 (stereo not given in full),-0.208,0.627 (inactive),-0.423 (inactive),0.469 (inactive),0.0257,2.18 (inactive),0.18,1.81,-0.725,-0.094
C=C1C2CC3C(=C4C(CO[C@@H]4[C@H]4CCCN4S(=O)(=O)c4ccccc4[N+](=O)[O-])C4C(=O)N(C)C(=O)C34)CC2C(=O)N1C (stereo not given in full),0.627,-0.0815 (inactive),-4.92 (inactive),-0.824 (inactive),0.303,-0.509 (inactive),-0.139,0.082,0.22,0.106
CC1CC/C=C\[C@H]2OC34C=CCN(c5ccc6ccccc6c5)C(=O)[C@H]3N(C(CO)C(C)C)C(=O)[C@@H]4C2C(=O)O1 (stereo not given in full),0.445,-1.03 (inactive),-1.55 (inactive),-0.797 (inactive),1.76,-0.578 (inactive),-0.0313,-0.0033,0.135,-0.126
CN1C2C=C(CCCO)C(C3C(=O)N(C(N)=O)C(=O)C32)C1c1cccs1 (stereo not given),0.613,1.06 (inactive),1.1 (inactive),0.689 (inactive),0.502,0.155 (inactive),0.89,-0.23,-0.658,0.976
O=C(O)[C@]1(Cc2ccccc2)N=C(c2ccc(OCCCO)cc2)O[C@@H]1c1ccccc1,-1.27,0.624 (inactive),-0.695 (inactive),0.286 (inactive),1.55,0.377 (inactive),-0.143,-0.849,-0.786,-0.208
C[C@@H](OCc1ccccc1)C1NC(=O)[C@@]23C(=O)N[C@@H](Cc4ccccc4)C2[C@H](C)[C@@]2(C)O[C@H]2C3/C=C/C/C=C\CNC(=O)CNC1=O (stereo not given in full),-0.615,0.569 (inactive),-1.32 (inactive),-0.929 (inactive),0.621,-0.557 (inactive),-0.145,-0.526,-0.0955,-0.24
CN(C)C(=O)[C@]1(CCC(=O)OC(C)(C)C)N=C(c2ccc(OCCCO)cc2)O[C@@H]1c1ccccc1,0.637,0.182 (inactive),-0.993 (inactive),-0.273 (inactive),3.56,1.27 (inactive),0.0601,-0.674,-0.301,0.625
C=C(/C(=C/C[C@@H](OC(=O)c1ccncc1)c1ccccc1OCCO)c1cc(C(=O)OC)ccc1OC)C(C)C,1.56,0.381 (inactive),-0.633 (inactive),-0.338 (inactive),3.07,0.616 (inactive),-0.0155,0.88,1.01,-0.0353
CCCC[C@@H]1C[C@H]1[C@@H](NC(=O)c1cccnc1)c1ccc(-c2ccccc2)cc1,-0.537,-1.27 (inactive),-15.7 (active),-2.6 (inactive),-0.795,-0.919 (inactive),0.009,1.01,-0.476,-0.345
COc1cc(CO)cc(I)c1O[C@H]1C=C(C(=O)NCCO)C[C@@H](N(Cc2ccc(F)cc2)C(=O)C2CCCO2)[C@@H]1O (stereo not given in full),-0.516,-0.558 (inactive),-0.389 (inactive),-0.188 (inactive),-0.492,3.2 (inactive),-0.116,0.0313,-0.331,-0.158
CC(C)C(O)C1C=CC2C(=O)N(C)C(=O)C2N1Nc1ccccc1 (stereo not given),0.694,0.324 (inactive),-0.163 (inactive),0.204 (inactive),3.3,-0.381 (inactive),0.873,0.206,0.707,0.515
Cc1ccc(S[C@]2(C(=O)O)CC(=O)N(Cc3ccccc3Cl)[C@@H]2c2ccc(CO)cc2)cc1,-0.164,-0.0285 (inactive),-1.31 (inactive),0.644 (inactive),2.95,-0.0647 (inactive),0.0069,-1.46,-0.944,-0.119
CC(=O)n1cc(C(O)C2C=CC3C(=O)N(Cc4ccccc4)C(=O)C3N2n2cnnc2)c2ccccc21 (stereo not given),0.77,-0.423 (inactive),0.552 (inactive),0.192 (inactive),1.23,-0.901 (inactive),-0.0858,-0.415,0.193,0.728
CCOC(=O)C[C@H]1[C@H](OC(=O)c2ccc(-c3ccccc3)cc2)[C@@H](NC(=O)c2ccc3ccccc3n2)c2cc(OCCCO)ccc2N1C(=O)c1ccccc1,1.52,0.617 (inactive),0.33 (inactive),0.976 (inactive),2.11,-0.81 (inactive),-0.171,0.671,1.05,0.0026
O=C1NC(=O)C2C1C=CC(C(O)c1ccc(Br)cc1)N2Nc1ccccn1 (stereo not given),0.215,-1.26 (inactive),0.61 (inactive),-0.683 (inactive),1.18,-0.931 (inactive),0.119,0.248,0.63,0.315
O=C1O[C@@H](c2ccccc2)[C@@H](c2ccccc2)N2[C@@H](c3ccccc3OCCO)[C@]3(C(=O)Nc4ccc(C#CCCO)cc43)[C@@H](C(=O)Nc3nc4ccccc4s3)[C@H]12,1.55,1.49 (inactive),-0.487 (inactive),3.2 (inactive),2.64,1.59 (inactive),0.259,0.448,1.05,0.131
